Test results from PubChem BioAssay (EPA / NIEHS).
Where “and” joins values, the source holds several entries; their conditions need not be identical. Equal entries are not always repeated. Results filed as inconclusive are left out. Some compounds were tested as several samples or in several runs, with calls that do not always agree. Calls of active or inactive are those of the source. The calls were made as follows: active = hit-call score of the fitted dose curve at least 0.9, where 1 is the maximum; inconclusive = response in the unintended direction; inactive = score below 0.9.

What was measured:
[1] = ATG_XTT_Cytotoxicity: Cytotoxicity Assessment in the Attagene TRANS-FACTORIAL HepG2 Assay (AID 2283584)
Method in brief: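 HepG2 human liver cells, transiently transfected with multiple GAL4-UAS reporter units, were dosed and read at 24 h by XTT as cell number. Loss of signal was fitted relative to DMSO negative control baseline.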

[2] = TOX21_p53_BLA_p2_viability: Viability Assessment in the Tox21 HCT-116 p53 Agonism Beta-lactamase Assay, Phase 2 (AID 2283591);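 also: compound exposure lasted 16 h at 37 °C; actives lower the ATP signal meaning cytotoxicity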
Method in brief: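 HCT-116 p53-bla cells (4000/well) rested 5 h at 37C, then received compounds in DMSO (217-fold dilution) for 16 h at 37C, 5% CO2. After the CCF4 read, CellTiter-Glo was added; ATP luminescence was read after 30 min at room temperature.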

[3] = biological target: Cellular tumor antigen p53 (Homo sapiens) (UniProt P04637); assay: TOX21_p53_BLA_p2_ratio: Tox21 HCT-116 p53 Agonism Beta-lactamase Assay, Ratio, Phase 2 (AID 2283592)
Method in brief: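 Ratio endpoint: beta-lactamase cleavage of CCF4-AM, blue (460 nm) over green (530 nm). HCT116 reporter line; 16 h treatment, 37C; substrate 2 h RT.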

[4] = TOX21_p53_BLA_p3_viability: Viability Assessment in the Tox21 HCT-116 p53 Agonism Beta-lactamase Assay, Phase 3 (AID 2283593);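 also: cells exposed to compound for 16 h before reading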
Method in brief: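 HCT-116 cells (4000/well) rested 5 h at 37C, then got DMSO compounds by pin tool (217-fold dilution) for 16 h at 37C, 5% CO2. After the bla read, CellTiter-Glo was added and luminescence read at 30 min, room temperature.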

[5] = biological target: Cellular tumor antigen p53 (Homo sapiens) (UniProt P04637); assay: TOX21_p53_BLA_p3_ratio: Tox21 HCT-116 p53 Agonism Beta-lactamase Assay, Ratio, Phase 3 (AID 2283596)
Method in brief: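 Cells were seeded at 4000/well, rested 5 h at 37C, then dosed with DMSO compound solutions (217-fold dilution) for 16 h. CCF4-AM substrate was loaded for 2 h at room temperature, and the 460/530 nm emission ratio was fitted for gain of signal versus DMSO.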

[6] = TOX21_p53_BLA_p4_viability: Viability Assessment in the Tox21 HCT-116 p53 Agonism Beta-lactamase Assay, Phase 4 (AID 2283597);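 also: hits lower the luminescence signal meaning cytotoxicity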
Method in brief: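 Cytotoxicity was inferred from loss of CellTiter-Glo luminescence. HCT116 cells had been dosed with compounds after 5 h plating, incubated 16 h at 37C and 5% CO2, and exposed to the CCF4-AM substrate for 2 h.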

[7] = biological target: Cellular tumor antigen p53 (Homo sapiens) (UniProt P04637); assay: TOX21_p53_BLA_p5_ratio: Tox21 HCT-116 p53 Agonism Beta-lactamase Assay, Ratio, Phase 5 (AID 2283599)
Method in brief: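 HCT-116 cells carrying a p53-inducible beta-lactamase reporter were seeded at 4000 cells/well and dosed after 5 h with compound in DMSO (217-fold dilution). After 16 h at 37C, CCF4-AM substrate was added for 2 h, and the 460/530 nm emission ratio was scored as gain-of-signal versus DMSO.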

[8] = TOX21_p53_BLA_p5_viability: Viability Assessment in the Tox21 HCT-116 p53 Agonism Beta-lactamase Assay, Phase 5 (AID 2283600)
Method in brief: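 Luciferase-coupled ATP quantitation of cells treated for 16 h (37C, 5% CO2) with test chemicals delivered in DMSO via a 217-fold dilution; 4000 cells/well; reagent incubated 30 min at room temperature before luminescence reading.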

[9] = biological target: Cellular tumor antigen p53 (Homo sapiens) (UniProt P04637); assay: TOX21_p53_BLA_p4_ratio: Tox21 HCT-116 p53 Agonism Beta-lactamase Assay, Ratio, Phase 4 (AID 2283601)
Method in brief: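 HCT116 cells carrying an inducible beta-lactamase reporter were plated at 4000 cells/well, rested 5 h, then exposed to compounds in DMSO (217-fold dilution) for 16 h at 37C. CCF4-AM substrate was loaded 2 h at room temperature; 460/530 nm emission ratio scored gain-of-signal versus DMSO.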

Measured: AC50

Chain of Cellular tumor antigen p53 (Homo sapiens) (P04637 whole entry, looked up): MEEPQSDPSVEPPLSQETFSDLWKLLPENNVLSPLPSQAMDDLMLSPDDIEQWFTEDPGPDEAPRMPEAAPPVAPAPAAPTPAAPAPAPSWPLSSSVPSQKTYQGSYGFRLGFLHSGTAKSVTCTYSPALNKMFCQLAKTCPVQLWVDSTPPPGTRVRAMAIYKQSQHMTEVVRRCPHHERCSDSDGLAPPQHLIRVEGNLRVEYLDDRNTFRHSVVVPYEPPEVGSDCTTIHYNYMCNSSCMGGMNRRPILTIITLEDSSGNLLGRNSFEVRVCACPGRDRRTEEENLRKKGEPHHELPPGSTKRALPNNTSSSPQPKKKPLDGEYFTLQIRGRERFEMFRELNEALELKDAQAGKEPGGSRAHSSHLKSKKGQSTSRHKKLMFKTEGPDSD

O=c1oc(=O)c2cc3c(=O)oc(=O)c3cc12
inactive: [1]

Cc1ccc(C=O)cc1
inactive: [1]

CC(c1cc2ccccc2s1)N(O)C(N)=O (stereo not given)
inactive: [1]

CC(CC(C)(C)C)CC(C)(C)CC(C)(C)C (stereo not given)
inactive: [1]

COc1cc(C(C)(C)C)c(O)c(C(C)(C)C)c1
inactive: [1]

Cc1cccc(C)c1C
inactive: [1]

CCCC[n+]1ccccc1
inactive: [1]

N#Cc1ccc(CC(=NNC(=O)Nc2ccc(OC(F)(F)F)cc2)c2cccc(C(F)(F)F)c2)cc1
inactive: [1]

O=C(Cl)c1cccc(C(=O)Cl)c1
active: [3] 46.1 µM
inactive: [1] | [2] | [3] | [4] | [5] | [6] | [7] | [8] | [9]

OC1C(O)C(O)C(O)C(O)C1O (stereo not given)
inactive: [1]

Nc1ccc(F)c([N+](=O)[O-])c1
inactive: [1]

O=C(O)CCCCCCCCCCC(=O)O
inactive: [1]

Nc1cc(N)cc(C(=O)O)c1
inactive: [1]

CC(CN1c2ccccc2Sc2ccccc21)N(C)C (stereo not given)
active: [2] 38.9 µM | [3] 43.6 µM | [7] 43.5 µM | [8] 39.8 µM
inactive: [1] | [3] | [7] | [9]

Cc1ccc(C(=O)c2cc(O)c(O)c([N+](=O)[O-])c2)cc1
active: [2] 53.8 µM | [3] 14.6 µM | [4] 46.1 µM | [7] 71.3 µM | [9] 49.6 µM
inactive: [1] | [2] | [3] | [4] | [5] | [7] | [8] | [9]

NCCCN1CCOCC1
inactive: [1]

C=CC(C)(C)O
inactive: [1]

Cc1ccc(O)c(C(C)(C)C)c1
inactive: [1] | [2] | [3] | [5] | [8]
active: [2] 44.8 µM | [3] 68.4 µM | [5] 49.1 µM | [6] 46.1 µM and 52.5 µM | [7] 60.5 µM and 67.9 µM | [8] 42.9 µM | [9] 72.2 µM and 68.5 µM

C[C@H]1C[C@H]2[C@@H]3CCC4=CC(=O)C=C[C@]4(C)[C@@]3(F)[C@@H](O)C[C@]2(C)[C@@]1(O)C(=O)COP(=O)(O)O
inactive: [1] | [2] | [3] | [4] | [5] | [6] | [8] | [9]

Nc1cc(Cl)c(O)c(Cl)c1
inactive: [1] | [2] | [3] | [4] | [5] | [6] | [7] | [9]

COc1ccc(Nc2ccccc2)c(C)c1
inactive: [1] | [2] | [3] | [4] | [5] | [6] | [7] | [8] | [9]

O=C(O)c1ccc(C(=O)O)cc1
inactive: [1] | [2] | [3] | [4] | [5] | [6] | [7] | [8] | [9]

CCCCCNCCCCC
inactive: [1] | [2] | [3] | [4] | [5] | [7] | [9]

CNC(=O)Oc1ccc2c(c1)[C@]1(C)CCN(C)[C@@H]1N2C
inactive: [1] | [2] | [3] | [4] | [5] | [6] | [7] | [8] | [9]

O=C(O)CCCCCCCC(=O)O
inactive: [1] | [2] | [3] | [4] | [5] | [7] | [8] | [9]

Nc1cccc(S(=O)(=O)c2cccc(N)c2)c1
inactive: [1] | [2] | [3] | [4] | [5] | [6] | [7] | [8] | [9]

O=C(O)c1cccc([N+](=O)[O-])c1
inactive: [1] | [2] | [3] | [4] | [5] | [7] | [8] | [9]

NCCNCCN
inactive: [1] | [2] | [3] | [4] | [5] | [6] | [7] | [8] | [9]

COCCCOc1ccnc(CS(=O)c2nc3ccccc3[nH]2)c1C (stereo not given)
inactive: [1] | [2] | [3] | [4] | [5] | [6] | [7] | [8] | [9]
